PubChem BioAssay (NCI)
The panel holds about 79,000 compounds, 15% with a hit somewhere; the sample as a whole holds those more often. Active and inactive are the calls of the source. No stated cut-off is given here; in the data, active means growth inhibition above about 70%; inactive means the rest.

How the values were obtained:
[1] = NCI Yeast Anticancer Drug Screen. Data for the mec2-1 strain (AID 157); conditions: S. cerevisiae mec2-1 strain, active compounds read high
Procedure, shortened: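 Readout is yeast growth inhibition, normalised to vehicle-treated controls, in the mec2-1 strain exposed to compound.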

[2] = NCI Yeast Anticancer Drug Screen. Data for the rad14 strain (AID 159);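 further: 0% = growth of vehicle-treated control cultures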; conditions: S. cerevisiae rad14 strain growth inhibition, active compounds read high
Procedure, shortened: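 Inhibition of growth is reported for a repair-deficient yeast mutant following compound treatment, calculated relative to cultures that received vehicle.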

[3] = NCI Yeast Anticancer Drug Screen. Data for the sgs1 mgt1 strain (AID 161);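 further: 0% = growth of cultures given vehicle only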; conditions: S. cerevisiae sgs1 mgt1 strain, active compounds read high
Procedure, shortened: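 Percent growth inhibition was derived by comparing compound-exposed mutant yeast with vehicle-exposed cultures. The strain carries alterations in DNA damage repair.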

[4] = NCI Yeast Anticancer Drug Screen. Data for the CLN2oe strain (AID 163);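 further: 0% = growth of vehicle-only control cultures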; conditions: S. cerevisiae CLN2oe strain, active compounds read high
Procedure, shortened: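 Values reflect how much compound exposure reduced yeast growth, referenced to vehicle-exposed cells. Assay organism is a strain with a defined genetic change affecting cell-cycle control.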

[5] = NCI Yeast Anticancer Drug Screen. Data for the cln2 rad14 strain (AID 165);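 further: 0% = growth equal to vehicle treated cultures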; conditions: S. cerevisiae cln2 rad14 strain, active compounds read high
Procedure, shortened: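 Relative to vehicle controls, growth inhibition of compound-treated cln2 rad14 yeast was recorded.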

[6] = NCI Yeast Anticancer Drug Screen. Data for the bub3 strain (AID 167); conditions: S. cerevisiae bub3 mutant strain, active compounds read high
Procedure, shortened: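 Mutant yeast screening strain plus compound; vehicle-treated cultures serve as the 0% inhibition reference.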

[7] = NCI Yeast Anticancer Drug Screen. Data for the wt2 strain (AID 169); conditions: S. cerevisiae wt2 strain growth inhibition, active compounds read high
Procedure, shortened: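 Values express reduction in yeast growth under compound treatment, referenced to vehicle-treated cells.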

[8] = NCI Yeast Anticancer Drug Screen. Data for the mlh1 strain (AID 171);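 further: 0% = growth of vehicle-treated control cultures of the same strain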; conditions: S. cerevisiae mlh1 strain growth inhibition, active compounds read high
Procedure, shortened: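 Steps: expose the defined-mutant yeast strain to compound; expose a parallel culture to vehicle; measure growth; express compound effect as inhibition relative to the vehicle culture.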

[9] = NCI Yeast Anticancer Drug Screen. Data for the sgs1 strain (AID 173);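 further: 0% = growth of vehicle-only control cultures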; conditions: S. cerevisiae sgs1 mutant, active compounds read high
Procedure, shortened: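 Treat defined-mutant yeast with compound; measure growth; calculate inhibition relative to vehicle-treated cells.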

[10] = NCI Yeast Anticancer Drug Screen. Data for the mlh1 rad18 strain (AID 175); conditions: S. cerevisiae mlh1 rad18 strain growth inhibition, active compounds read high
Procedure, shortened: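 Test agents were incubated with a yeast strain of defined genotype (DNA damage repair defect). Inhibition of growth was derived by comparison with vehicle-exposed cultures.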

[11] = NCI Yeast Anticancer Drug Screen. Data for the rad18 strain (AID 177); conditions: S. cerevisiae rad18 mutant growth inhibition, active compounds read high
Procedure, shortened: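 A genetically defined yeast mutant impaired in DNA damage repair was treated with test compounds, then its growth was measured against cultures receiving vehicle alone.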

[12] = NCI Yeast Anticancer Drug Screen. Data for the rad52 strain (AID 147);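 further: 0% = growth of vehicle-treated control cultures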; conditions: S. cerevisiae rad52 mutant growth inhibition, active compounds read high
Procedure, shortened: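 Screen used a yeast mutant impaired in DNA repair. After compound exposure, growth was measured. Values reflect inhibition compared with vehicle-treated cells.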

[13] = NCI Yeast Anticancer Drug Screen. Data for the wt1 strain (AID 149);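 further: 0% = growth of vehicle-treated wt1 cultures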; conditions: S. cerevisiae wt1 strain (SPY 50644) growth inhibition, active compounds read high
Procedure, shortened: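 Each compound is tested on wt1 yeast and the loss of growth versus vehicle gives the inhibition value.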

[14] = NCI Yeast Anticancer Drug Screen. Data for the rad50EPP+ strain (AID 151);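 further: 0% = growth of vehicle-treated control cultures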; conditions: S. cerevisiae rad50 mutant strain, active compounds read high
Procedure, shortened: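 Exposing the rad50EPP+ strain to each compound, growth was compared with vehicle-only cultures to give inhibition.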

[15] = NCI Yeast Anticancer Drug Screen. Data for the mgt1 strain (AID 153); conditions: S. cerevisiae mgt1 mutant growth inhibition, active compounds read high
Procedure, shortened: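 Genetically defined yeast (mgt1) treated with compound; inhibition of growth expressed against vehicle-treated controls.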

[16] = NCI Yeast Anticancer Drug Screen. Data for the rad50 strain (AID 155);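 further: 0% = growth of vehicle-only cultures of the same strain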; conditions: S. cerevisiae rad50 strain growth inhibition, active compounds read high
Procedure, shortened: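 Vehicle-treated cultures provide the reference for the growth inhibition reported for compound-exposed, repair-deficient yeast.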

[17] = at 5.0 µM (retest, dose inferred, filed as 0.5)
[18] = at 50.0 µM (retest, dose inferred, filed as 5.0)

Measured: growth inhibition

O=C1OC(OC/C(Br)=C(\Br)COC2OC(=O)C(Cl)=C2Cl)C(Cl)=C1Cl (centres undefined)
active: [1]; [18] 98% | [1]; at 50.0 µM 96.1% | [3]; [18] 99% | [3]; at 50.0 µM 93.1% | [5]; [18] 96% | [6]; [18] 93% | [6]; at 50.0 µM 93.6% | [10]; [18] 96% | [10]; at 50.0 µM 94.3%
inactive: [1]; [17] 20% | [1]; at 11.0 µM 5% | [1]; at 33.0 µM 13% | [1]; at 100.0 µM 26% | [2]; at 1.2 µM 1% | [2]; at 3.7 µM 2% | [2]; at 11.0 µM 4% | [2]; at 33.0 µM 9% | [2]; at 100.0 µM 16% | [3]; [17] 39% | [4]; at 1.2 µM -2% | [4]; at 3.7 µM -1% | [4]; at 11.0 µM 2% | [4]; at 33.0 µM 9% | [4]; at 100.0 µM 14% | [5]; [17] 17% | [5]; at 50.0 µM 57.6% | [6]; at 1.2 µM 0% | [6]; at 3.7 µM -2% | [6]; [17] 13% | [6]; at 11.0 µM -4% | [6]; at 33.0 µM 1% | [6]; at 100.0 µM 16% | [7]; at 1.2 µM -1% | [7]; at 3.7 µM -2% | [7]; at 11.0 µM 0% | [7]; at 33.0 µM 3% | [7]; at 100.0 µM 10% | [8]; at 1.2 µM -1% | [8]; at 3.7 µM 0% | [8]; at 11.0 µM 2% | [8]; at 33.0 µM 4% | [8]; at 100.0 µM 12% | [9]; at 1.2 µM -1% | [9]; at 3.7 µM 0% | [9]; at 11.0 µM 0% | [9]; at 33.0 µM 6% | [9]; at 100.0 µM 20% | [10]; [17] 53% | [11]; at 1.2 µM 1% | [11]; at 3.7 µM 3% | [11]; at 11.0 µM 9% | [11]; at 33.0 µM 24% | [11]; at 100.0 µM 60%

Cc1c(-c2ccccn2)ccc2ccccc12
active: [14]; at 100.0 µM 71% | [15]; at 100.0 µM 88% | [16]; at 100.0 µM 73% | [3]; at 50.0 µM 80.8% | [6]; at 33.0 µM 70% | [6]; [18] 90% | [6]; at 50.0 µM 94.2% | [6]; at 100.0 µM 96% | [9]; at 100.0 µM 83%
inactive: [12]; at 1.2 µM -2% | [12]; at 3.7 µM -1% | [12]; at 11.0 µM 0% | [12]; at 33.0 µM 2% | [12]; at 100.0 µM 46% | [13]; at 1.2 µM -1% | [13]; at 3.7 µM 0% | [13]; at 11.0 µM -3% | [13]; at 33.0 µM -4% | [13]; at 100.0 µM 18% | [14]; at 1.2 µM -3% | [14]; at 3.7 µM 0% | [14]; at 11.0 µM 10% | [14]; at 33.0 µM 43% | [15]; at 1.2 µM 0% | [15]; at 3.7 µM -1% | [15]; at 11.0 µM -3% | [15]; at 33.0 µM 0% | [16]; at 1.2 µM 6% | [16]; at 3.7 µM 37% | [16]; [17] 1% | [16]; at 11.0 µM 44% | [16]; at 33.0 µM 15% | [16]; [18] 15% | [16]; at 50.0 µM 21.8% | [1]; at 1.2 µM -1% | [1]; at 3.7 µM 0% | [1]; [17] 1% | [1]; at 11.0 µM 1% | [1]; at 33.0 µM -1% | [1]; [18] 15% | [1]; at 50.0 µM 44.5% | [1]; at 100.0 µM 50% | [2]; at 1.2 µM 0% | [2]; at 3.7 µM 0% | [2]; at 11.0 µM 1% | [2]; at 33.0 µM 6% | [2]; at 100.0 µM 43% | [3]; [17] -2% | [3]; [18] 46% | [4]; at 1.2 µM -10% | [4]; at 3.7 µM -3% | [4]; at 11.0 µM -7% | [4]; at 33.0 µM -12% | [4]; at 100.0 µM -4% | [5]; [17] 1% | [5]; [18] 3% | [5]; at 50.0 µM 25.4% | [6]; at 1.2 µM 3% | [6]; at 3.7 µM 7% | [6]; [17] 18% | [6]; at 11.0 µM 24% | [7]; at 1.2 µM -2% | [7]; at 3.7 µM 7% | [7]; at 11.0 µM -4% | [7]; at 33.0 µM -3% | [7]; at 100.0 µM 43% | [8]; at 1.2 µM 0% | [8]; at 3.7 µM -1% | [8]; at 11.0 µM -76% | [8]; at 33.0 µM 0% | [8]; at 100.0 µM 39% | [9]; at 1.2 µM -2% | [9]; at 3.7 µM -1% | [9]; at 11.0 µM 1% | [9]; at 33.0 µM 24% | [10]; [17] -1% | [10]; [18] 20% | [10]; at 50.0 µM 59.8% | [11]; at 1.2 µM -1% | [11]; at 3.7 µM 2% | [11]; at 11.0 µM 6% | [11]; at 33.0 µM 13% | [11]; at 100.0 µM 67%

COc1ccc([N+](=O)[O-])c2c(NCCCN(C)C)c3ccccc3nc12
inactive: [12]; at 1.2 µM 15% | [12]; at 3.7 µM 30% | [12]; at 11.0 µM 58% | [13]; at 1.2 µM 1% | [13]; at 3.7 µM 1% | [13]; at 11.0 µM 3% | [13]; at 33.0 µM 9% | [13]; at 100.0 µM 23% | [14]; at 1.2 µM -3% | [14]; at 3.7 µM 3% | [14]; at 11.0 µM 13% | [14]; at 33.0 µM 22% | [14]; at 100.0 µM 45% | [15]; at 1.2 µM 2% | [15]; at 3.7 µM 2% | [15]; at 11.0 µM 6% | [15]; at 33.0 µM 10% | [15]; at 100.0 µM 42% | [16]; at 1.2 µM 5% | [16]; at 3.7 µM -1% | [16]; [17] 16% | [16]; at 11.0 µM 11% | [16]; at 33.0 µM 50% | [16]; at 50.0 µM 49.1% | [1]; at 1.2 µM 4% | [1]; at 3.7 µM 4% | [1]; [17] -3% | [1]; at 11.0 µM 12% | [1]; at 33.0 µM 47% | [1]; at 50.0 µM 12.9% | [2]; at 1.2 µM 4% | [2]; at 3.7 µM 10% | [2]; at 11.0 µM 29% | [3]; [17] 5% | [3]; at 50.0 µM 46.8% | [4]; at 1.2 µM -3% | [4]; at 3.7 µM 3% | [4]; at 11.0 µM 2% | [4]; at 33.0 µM 8% | [4]; at 100.0 µM 25% | [5]; [17] 42% | [5]; at 50.0 µM 66.2% | [6]; at 1.2 µM -2% | [6]; at 3.7 µM -2% | [6]; at 11.0 µM -4% | [6]; at 33.0 µM 1% | [6]; at 50.0 µM -29% | [6]; at 100.0 µM 9% | [7]; at 1.2 µM 1% | [7]; at 3.7 µM 2% | [7]; at 11.0 µM 5% | [7]; at 33.0 µM 17% | [7]; at 100.0 µM 38% | [8]; at 1.2 µM 0% | [8]; at 3.7 µM 2% | [8]; at 11.0 µM 4% | [8]; at 33.0 µM 19% | [8]; at 100.0 µM 45% | [9]; at 1.2 µM 12% | [9]; at 3.7 µM 31% | [9]; at 11.0 µM 56% | [10]; [17] 7% | [10]; at 50.0 µM 68.5% | [11]; at 1.2 µM 62%
active: [12]; at 33.0 µM 72% | [12]; at 100.0 µM 89% | [16]; [18] 90% | [16]; at 100.0 µM 71% | [1]; [18] 99% | [1]; at 100.0 µM 85% | [2]; at 33.0 µM 80% | [2]; at 100.0 µM 94% | [3]; [18] 79% | [5]; [18] 98% | [6]; [17] 91% | [6]; [18] 100% | [9]; at 33.0 µM 83% | [9]; at 100.0 µM 90% | [10]; [18] 98% | [11]; at 3.7 µM 82% | [11]; at 11.0 µM 90% | [11]; at 33.0 µM 93% | [11]; at 100.0 µM 95%
